Key:
Assay in all cases: phenotypically active (imaging signature differs from DMSO and reproducible) at any of 0.3-9 uM (binary (1 = active, 0 = inactive)); higher = active
Settings in all cases: treatment time: 24 h
[1] = system: A549-ACTB-RAB5A
Summary of the method: (§1)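 Live-cell features were measured per well and normalised to solvent control wells after fifteen gene-edited A549, HepG2 and WPMY1 reporter lines had been treated for 24 h at 0.3, 1, 3 or 9 µM in four wells each. A condition was deviating when ≥3 of 4 wells sat beyond the 95th percentile of control Euclidean distances. It was reproducible when the median replicate Pearson correlation exceeded the 95th percentile of non-replicates. Phenotypic activity demanded both.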

[2] = system: A549-CANX-COX4
Summary of the method: as §1

[3] = system: A549-GM130-SQSTM1
Summary of the method: as §1

[4] = system: A549-TP53BP1-CLTA
Summary of the method: as §1

[5] = system: A549-TUBA1B-RELA
Summary of the method: as §1

[6] = system: HepG2-ACTB-RAB5A
Summary of the method: as §1

[7] = system: HepG2-CANX-COX4
Summary of the method: as §1

[8] = system: HepG2-GM130-SQSTM1
Summary of the method: as §1

[9] = system: HepG2-TP53BP1-CLTA
Summary of the method: as §1

[10] = system: HepG2-TUBA1B-RELA
Summary of the method: as §1

[11] = system: WPMY1-ACTB-RAB5A
Summary of the method: as §1

[12] = system: WPMY1-CANX-COX4
Summary of the method: as §1

[13] = system: WPMY1-GM130-SQSTM1
Summary of the method: as §1

[14] = system: WPMY1-TP53BP1-CLTA
Summary of the method: as §1

[15] = system: WPMY1-TUBA1B-RELA
Summary of the method: as §1

Measured: phenotypically active

CCC1(c2ccccc2)C(=O)NCNC1=O [primidone]
inactive: [1] 0 | [2] 0 | [3] 0 | [4] 0 | [5] 0 | [6] 0 | [7] 0 | [8] 0 | [9] 0 | [10] 0 | [11] 0 | [12] 0 | [13] 0 | [14] 0 | [15] 0

CN1C(=O)OC(C)(C)C1=O [trimethadione]
inactive: [1] 0 | [2] 0 | [3] 0 | [4] 0 | [5] 0 | [6] 0 | [7] 0 | [8] 0 | [9] 0 | [10] 0 | [11] 0 | [12] 0 | [13] 0 | [14] 0 | [15] 0

Cc1cc(C(=O)NNCc2ccccc2)no1 [isocarboxazid]
inactive: [1] 0 | [2] 0 | [3] 0 | [4] 0 | [5] 0 | [6] 0 | [7] 0 | [8] 0 | [9] 0 | [10] 0 | [11] 0 | [12] 0 | [13] 0 | [14] 0 | [15] 0

CCCCc1nc(Cl)c(CO)n1Cc1ccc(-c2ccccc2-c2nnn[nH]2)cc1 [losartan]
inactive: [1] 0 | [2] 0 | [3] 0 | [4] 0 | [5] 0 | [6] 0 | [7] 0 | [8] 0 | [9] 0 | [10] 0 | [11] 0 | [12] 0 | [13] 0 | [14] 0 | [15] 0

C[N+](C)(C)CCCCCC[N+](C)(C)C [Hexamethonium bromide]
inactive: [1] 0 | [2] 0 | [3] 0 | [4] 0 | [5] 0 | [6] 0 | [7] 0 | [8] 0 | [9] 0 | [10] 0 | [11] 0 | [12] 0 | [13] 0 | [14] 0 | [15] 0

CC1(COc2ccc(CC3SC(=O)NC3=O)cc2)CCCCC1 (stereo not given) [Ciglitazone]
inactive: [1] 0 | [2] 0 | [3] 0 | [4] 0 | [5] 0 | [6] 0 | [7] 0 | [8] 0 | [9] 0 | [10] 0 | [11] 0 | [12] 0 | [13] 0 | [14] 0 | [15] 0

O=c1[nH]cnc2[nH]ncc12 [Allopurinol]
inactive: [1] 0 | [2] 0 | [3] 0 | [4] 0 | [5] 0 | [6] 0 | [7] 0 | [8] 0 | [9] 0 | [10] 0 | [11] 0 | [12] 0 | [13] 0 | [14] 0 | [15] 0

O=P(O)(O)C(O)(Cn1ccnc1)P(=O)(O)O [zoledronic-acid]
inactive: [1] 0 | [2] 0 | [3] 0 | [4] 0 | [5] 0 | [6] 0 | [7] 0 | [8] 0 | [9] 0 | [10] 0 | [11] 0 | [12] 0 | [13] 0 | [14] 0 | [15] 0

CC(C)c1ccc2oc3nc(N)c(C(=O)O)cc3c(=O)c2c1 [Amlexanox]
inactive: [1] 0 | [2] 0 | [3] 0 | [4] 0 | [5] 0 | [6] 0 | [7] 0 | [8] 0 | [9] 0 | [10] 0 | [11] 0 | [12] 0 | [13] 0 | [14] 0 | [15] 0

CCOC(=O)[C@H](CCc1ccccc1)N[C@@H](C)C(=O)N1CCC[C@H]1C(=O)O [enalapril]
inactive: [1] 0 | [2] 0 | [3] 0 | [4] 0 | [5] 0 | [6] 0 | [7] 0 | [8] 0 | [9] 0 | [10] 0 | [11] 0 | [12] 0 | [13] 0 | [14] 0 | [15] 0

Nc1ncnc2c1c(-c1ccc(Cl)cc1)nn2-c1cccc(-c2cnnn2Cc2cccc(-c3ccccc3)c2)c1
inactive: [1] 0 | [2] 0 | [3] 0 | [4] 0 | [5] 0 | [6] 0 | [7] 0 | [8] 0 | [9] 0 | [10] 0 | [11] 0 | [12] 0 | [13] 0 | [14] 0 | [15] 0

Source: the supplement of paper PMC7411054
